# Experimental data as given in PubChem BioAssay AID602318 (Sanford-Burnham Center for Chemical Genomics, 2012).
# Screen size: about 1,900 compounds; about 550 (29%) were called active. Cut-off read from the data, not from the text of the source: active = inhibition above about 40%; inactive = the rest. Only a sample is shown.
# Biological target: 26S proteasome non-ATPase regulatory subunit 14 (Homo sapiens) (UniProt O00487)
# Assay: inhibition of 26S proteasome subunit Rpn11 – biochemical, fluorescence polarization, single concentration, confirmation (AID 602318)
# Settings: purified human 26S proteasome, Ub4-pepOG fluorescence polarization; at 20 µM; hits give high values; proteasome pretreated with epoxomicin
# Sequence of 26S proteasome non-ATPase regulatory subunit 14 (Homo sapiens) (O00487 whole entry, looked up): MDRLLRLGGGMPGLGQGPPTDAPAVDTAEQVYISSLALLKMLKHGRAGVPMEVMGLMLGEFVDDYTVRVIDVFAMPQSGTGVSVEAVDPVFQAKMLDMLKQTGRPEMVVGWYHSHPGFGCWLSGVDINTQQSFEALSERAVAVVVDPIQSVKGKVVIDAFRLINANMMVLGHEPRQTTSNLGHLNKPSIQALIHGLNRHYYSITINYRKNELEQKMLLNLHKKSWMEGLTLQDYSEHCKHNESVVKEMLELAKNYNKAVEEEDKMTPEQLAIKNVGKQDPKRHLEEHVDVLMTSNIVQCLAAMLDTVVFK
row,SMILES,inhibition
1,Cc1c(NC(=O)CSc2cccc3cccnc23)c(=O)n(-c2ccccc2)n1C,21.1% (inactive)
2,CN(C)CCOC1c2ccccc2-c2ccccc21,-6.33% (inactive)
3,CC1CCN(c2ccc3c(c2)S(=O)(=O)c2cc(C(=O)O)ccc2C3=O)CC1,30.4% (inactive)
4,O=C(CCS(=O)(=O)c1cccc2nonc12)NCCc1ccccc1Cl,-2.85% (inactive)
5,CC(C)(C)NC(=O)CSC(=Nc1ccccc1F)NC#N,16.3% (inactive)
6,COc1ccc(CNC(=O)c2nnn(CC(=O)Nc3cc(C)cc(C)c3)c2N)cc1,52.8% (active)
7,CCc1ccc(NC(=O)CS(=O)CC(=O)NCCCc2ccccc2)cc1 (stereo not given),20.8% (inactive)
8,Cc1ccc2cc(C#N)c(NCCNC(=S)NCCCN3CCOCC3)nc2c1,1.22% (inactive)
9,CS(=O)(=O)c1ccc2c(c1)SC1=NC(=O)/C(=C/c3ccco3)C(=N)N12,46.2% (active)
10,C/C(=N/Nc1nc(-c2ccccc2)c(CC(=O)O)s1)c1ccccc1,34% (inactive)
11,CC(C)CC1C(=O)N(Cc2cn(Cc3ccco3)nn2)CCS(=O)(=O)N1Cc1ccc(-c2ccc(Cl)c(Cl)c2)cc1 (stereo not given),17.1% (inactive)
12,O=C(O)c1ccc(NN=CC2=C(N3CCOCC3)/C(=C/c3ccccc3)CC2)cc1,48.1% (active)
13,CC(=O)c1sc(N/N=C/c2ccc(C(C)C)cc2)nc1C,-9.02% (inactive)
14,Cc1ccc(N=Cc2c(O)cc(C)oc2=O)c(C)c1,22.8% (inactive)
15,CN(C)c1ccc(-n2cccc2/C=C2/SC(=Nc3ccc(F)cc3)NC2=O)cc1,-10.9% (inactive)
16,O=C(CSc1nc2ccccc2c(=O)[nH]1)Nc1nc(-c2ccc(Br)cc2)cs1,129% (active)
17,Cc1ccc(NC(=O)CN2CCc3ccccc3C2)cc1,-8.38% (inactive)
18,COc1cccc(-c2nn(-c3ccccc3)cc2/C=C(\C#N)C(=O)NCCCn2ccnc2)c1,53.8% (active)
19,Cc1nc2ccc(C(=O)N3CCSCC3)cc2s1,-7.54% (inactive)
20,Cc1cc(/C=N/Nc2ccc([N+](=O)[O-])cn2)c(C)n1-c1cccc(C(=O)O)c1,19.1% (inactive)
21,CCOc1ccc(NC(=O)c2ccc(NC(=O)COC(=O)c3ccc(NC(=O)CC#N)cc3)cc2)cc1,103% (active)
22,CC(=O)/C(=N\Nc1ccc(Cl)cc1Cl)Sc1cccc2cccnc12,62.9% (active)
23,CCCCCCSc1ccc([C@@H]2[C@H]3C(=O)N(CC)C(=O)[C@H]3[C@]3(C(=O)OC)CCCCN23)cc1,33.6% (inactive)
24,CC(C)Cn1c(CCC(=O)O)ccc1-c1cccs1,-26.6% (inactive)
25,Cc1c(N=Nc2ccc(N(C)C)cc2)c(=O)n(-c2ccccc2)n1C,47.2% (active)
26,CCOc1ccc(-n2c(O)c(/C=N/Nc3nnc(C)c(=O)[nH]3)c3ccccc3c2=O)cc1,38.6% (inactive)
27,Nc1nonc1-n1nnc(C(=O)N/N=C/c2cc(Br)ccc2O)c1CSC1=NCCS1,24.8% (inactive)

row,SMILES,inhibition
1,N#Cc1ccc(C(=O)Nc2cccc3cccnc23)c(F)c1,-21.1% (inactive)
2,COc1cccc(/C=C(/CC(=O)Nc2ccc(N3CCOCC3)cc2)c2nc3ccccc3s2)c1,57.2% (active)
3,CCN1CCCC1CNC(=O)c1cc2c(=O)n(C)c3ccccc3c2n1C (stereo not given),2.2% (inactive)
4,O=C(OCc1cc2ccccc2[nH]c1=O)c1cccnc1,-8.83% (inactive)
5,O=C(Nc1ccc(-c2nnc(-c3ccccc3)o2)cc1)c1ccc(Br)o1,11.5% (inactive)
6,COC(=O)c1ccc(OCC(=O)NC(C)(C)C)cc1,-8.84% (inactive)
7,CCN1CCN(c2cc3nc(C)n(Cc4ccccc4)c(=O)c3cc2NC(=O)c2ccccc2F)CC1,17.4% (inactive)
8,O=C(CSc1cccc2cccnc12)N/N=C/c1cccnc1,32.7% (inactive)
9,CC(C)Oc1ccc(/C=C(\NC(=O)/C=C/c2ccco2)C(=O)NCCc2nc3ccccc3[nH]2)cc1,44.1% (active)
10,COc1ccc2[nH]c(=O)c(-c3noc(-c4ccc(F)cc4)n3)cc2c1,3.41% (inactive)
11,COc1ccc(NC(=O)Cn2c(-c3ccc(OC)cc3)cn(-c3ccc(C)cc3)c2=O)cc1,42.8% (active)
12,C=CC1=C(C(=O)O)N2C(=O)[C@@H](NC(=O)/C(=N/OCC(=O)O)c3csc(N)n3)[C@H]2SC1,66.5% (active)
13,O=C1NC(=O)C2C1C(c1ccc([N+](=O)[O-])cc1)=NN2Cc1ccccc1 (stereo not given),29.9% (inactive)
14,CN=c1scc(-c2cc(OC)ccc2OC)n1/N=C/c1c(C)[nH]c2ccccc12,44.5% (active)
15,CCCOc1ccc(Cn2c(O)cc(=O)[nH]c2=O)cc1,20.3% (inactive)
16,Cc1ccc(NC(=O)c2c(NC(=O)CCC(=O)O)sc3c2CCCCC3)cc1,-3.94% (inactive)
17,COc1ccc(-n2c(SCC(=O)Nc3sc4c(c3C#N)CCCC4)nnc2-c2ccc(O)cc2)cc1,13.9% (inactive)
18,CCNCc1cc2cc(C)ccc2[nH]c1=O,18.7% (inactive)
19,CSC1=N/C(=C\C=C\c2cccs2)C(=O)S1,29.7% (inactive)
20,CCC(C)Cn1c(O)cc2nn(-c3nc4ccccc4s3)c(=O)c-2c1C (stereo not given),15.4% (inactive)
21,N#Cc1c(-c2cccs2)nc(SCC(=O)c2ccc(Br)cc2)[nH]c1=O,46% (active)
22,Cc1sc2nc(COC(=O)C(NC(=O)c3ccc(Cl)cc3Cl)C(C)C)[nH]c(=O)c2c1C (stereo not given),34.7% (inactive)
23,COC1=C/C(=C/c2c(N)n3nc(CC(=O)N4CCOCC4)sc3nc2=O)C=CC1=O,31.8% (inactive)
24,O=C(COc1cccc(F)c1)Oc1ccc(C(=O)c2ccccc2)cc1,-1.38% (inactive)
25,Cc1nc2ccccc2n1C(=O)N1CCOCC1,-9.96% (inactive)
26,COc1cc(/C=C2/SC(=S)N(Cc3ccccc3)C2=O)cc(OC)c1O,49.8% (active)
27,COc1ccc(CC(=O)Nc2ccc(-c3nnc(-c4ccc(C)cc4)o3)cc2)cc1,-7.43% (inactive)

row,SMILES,inhibition
1,C=CCn1c(=S)[nH]c2scc(-c3ccco3)c2c1=O,0.26% (inactive)
2,Cc1ccc(Nc2ccccc2N)cc1,32.8% (inactive)
3,CCCS(=O)(=O)N1CCCC(C(=O)NCc2ccco2)C1 (stereo not given),-10.1% (inactive)
4,COc1cccc(NC(=O)C(C)Oc2ccccc2)c1 (stereo not given),-12.2% (inactive)
5,CCOc1cc(/C=C2\SC(N3CCCCC3)=NC2=O)ccc1O,18.3% (inactive)
6,Cc1cc(OCC(=O)Nc2nccs2)c2c(C)c(C)c(=O)oc2c1,38.8% (inactive)
7,Cc1ccc(-c2nnc(-c3ccc(NC(=O)c4cccs4)cc3)o2)cc1,-12.4% (inactive)
8,CCCCCCCCCCOC(=O)Cn1c(COc2cccc(OC)c2)[n+](C)c2ccccc21,7.65% (inactive)
9,C=CC[n+]1c(-c2ccc(C)cc2)csc1NNC(=O)Nc1ccccc1,9.49% (inactive)
10,CCOc1cc(/C=C2\SC(N3CCCC(C)C3)=NC2=O)ccc1O (stereo not given),11.7% (inactive)
11,C=CCn1c(SCC(=O)NCc2ccccc2)nnc1-c1cc(Br)ccc1O,-6.6% (inactive)
12,Cc1nc2ccccc2nc(=O)c1NNc1ccc([N+](=O)[O-])cc1,24% (inactive)
13,CCC/C=C(\CCC)C(NC(=O)Cc1ccccc1)c1ccc(C(=O)OC)cc1 (stereo not given),-5.68% (inactive)
14,CCOc1ccc(-n2c(O)c(/C=N/c3ccnn3Cc3ccncc3)c3ccccc3c2=O)cc1,98.3% (active)
15,Oc1c(CN2CCCC2)cc(COCc2ccccc2)c2cccnc12,14.7% (inactive)
16,Cc1oc2c(C)c3oc(=O)c(CC(=O)N[C@@H](CC(C)C)C(=O)N[C@@H](Cc4ccccc4)C(=O)O)c(C)c3cc2c1C,26.8% (inactive)
17,NC(N)=N/N=C/c1ccc(OCc2ccc(Cl)cc2Cl)cc1,37% (inactive)
18,Cc1cccc(OCc2nnc(SCc3nc4cc(C(F)(F)F)ccc4c(=O)[nH]3)o2)c1,57.8% (active)
19,Cc1ccc(Nc2nc(Cl)c(C=O)s2)cc1,55% (active)
20,CCN(CC)C(=O)CSc1nc2ccccc2n1CC(=O)N1CCN(c2ccccc2OC)CC1,-7.43% (inactive)
21,CCc1ccc(-c2cc(C(=O)NCc3ccco3)c3ccccc3n2)s1,40.9% (active)
22,CCOC(=O)N1CCC(NC(=O)C(NS(=O)(=O)c2ccc3c(c2)CCN3C(=O)CC)C(C)C)CC1 (stereo not given),4.92% (inactive)
23,CC(=O)Nc1ccccc1Sc1ccc2c3c(cccc13)C(=O)N(c1ccc(C)cc1)C2=O,1.98% (inactive)
24,COc1ccc(Cl)cc1NC(=O)CCS(=O)(=O)c1ccc(Br)cc1,124% (active)
25,Oc1ccc(/C=N/Nc2nc(-c3ccccc3F)nc3ccccc23)c(O)c1,18.3% (inactive)
26,Cc1cc(/C=C2/SC(=O)N(CC(=O)N3CCCC3)C2=O)ccc1N1CCOCC1,33.9% (inactive)
